# An excerpt weighted towards active compounds, which were near 2.6% of everything screened.
# Cruzain inh Det: qHTS Assay for Promiscuous and Specific Inhibitors of Cruzain (with detergent) | Cruzipain (Trypanosoma cruzi), P25779 | purified cruzain, Z-FR-AMC fluorescence, 0.01% Triton | 0.43% of 200,000 active | Potency, µM, without a hit: max response, negative = inhibition, most hits filed as inhibitors;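 further: plate controls were neutral wells for no effect and buffer without enzyme for full effect; nearly all actives have a fitted effect of over 40% in size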
# Target sequence (P25779 123-467 limits assumed): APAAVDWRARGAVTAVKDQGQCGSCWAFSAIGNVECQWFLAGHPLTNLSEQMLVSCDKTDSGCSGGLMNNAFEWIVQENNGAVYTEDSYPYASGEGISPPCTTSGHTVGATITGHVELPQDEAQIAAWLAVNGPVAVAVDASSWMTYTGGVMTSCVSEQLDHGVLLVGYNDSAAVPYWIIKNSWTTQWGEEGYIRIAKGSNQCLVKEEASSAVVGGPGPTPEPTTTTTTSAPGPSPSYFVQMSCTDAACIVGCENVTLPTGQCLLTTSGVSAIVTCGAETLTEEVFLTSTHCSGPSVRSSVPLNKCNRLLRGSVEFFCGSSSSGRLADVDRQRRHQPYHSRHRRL
#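 Purified cruzain (1.5 nM final) was preincubated with compounds for 15 min at room temperature in 100 mM sodium acetate pH 5.5, 5 mM DTT, 0.01% Triton X-100. Reaction started with 2 uM Z-FR-AMC; AMC fluorescence change over 60 s gave activity.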
# Cruzain inh noDet: qHTS Assay for Promiscuous and Specific Inhibitors of Cruzain (without detergent). Cruzipain (Trypanosoma cruzi), P25779. purified cruzain, Z-FR-AMC fluorescence, no detergent. Potency, µM, for inactives: max response, negative = inhibition, actives largely listed as inhibitors. 2.3% of 200,000 active;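 further: plate controls were enzyme without inhibitor for no effect and buffer without enzyme for full effect; nearly all actives have a fitted effect of over 40% in size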
#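 Purified cruzain at 1.5 nM, pre-incubated 15 min with compound at room temperature in 100 mM sodium acetate pH 5.5, 5 mM DTT, 0.00005% Triton X-100. Reaction started with 2 uM Z-FR-AMC; AMC fluorescence increase over 60 s gives rate.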
# * hit, by the source's call; ? = inconclusive. The call rests on the fitted dose curve; in most records, active means well fitted curve in the direction sought with a large enough effect; inconclusive means small, poorly fitted or top-dose-only effect, or another doubt; inactive means no such curve, though single readings can be large; an effect the other way counts as inactive or inconclusive. Potency means the concentration at half of the fitted maximal effect.
SMILES,Cruzain inh Det,Cruzain inh noDet
COc1cc(C2Nc3cccc4cccc(c34)N2)cc(OC)c1O,-12.5%,-21.9%
Cc1ccc(Cl)cc1N1CCN(C(=O)C2CCN(Cc3nc(-c4ccc(Cl)cc4)oc3C)CC2)CC1,-0.8%,-7.0%
CCOc1ccccc1C(=O)N1CCc2cc(OC)c(OC)cc2C1COc1ccc2c(C)cc(=O)oc2c1 (configuration not stated),13.5%,-5.2%
Cc1ccc(C2(c3ccc(C)c(O)c3C)CCN(C)CC2)c(C)c1O,0.4%,-3.5%
Cc1ccc(C)c(NC(=S)NC(NC(=O)Cc2ccccc2)C(Cl)(Cl)Cl)c1 (configuration not stated),4.2%,25.1µM*
CC(=O)c1sc(NC(=O)c2cc(-c3ccccc3)nn2-c2ccccc2)nc1C,-5.9%,-15.8%
O=C(COc1cc(=O)n2c(n1)SCCC2)c1ccccc1,4.5%,-1.1%
S=C(NCCN1CCOCC1)N/N=C/c1c2ccccc2cc2ccccc12,-8.5%,?
COc1cccc(C2C(C(=O)Nc3ccc(C)cc3C)=C(C)Nc3c(C(=O)Nc4cccc(C)c4)cnn32)c1OC (configuration not stated),-5.7%,-0.7%
Cc1ccc(C)c(Nc2nn3c(=O)c4ccc(C(=O)N(C)Cc5ccccc5)cc4nc3s2)c1,-21.6%,?
NC(=S)N/N=C\c1c2ccccc2cc2ccccc12,0.891µM*,1µM*
COc1cc(C(=O)N2CCN(CCc3ccccn3)CC2)cc(OC)c1OC,-0.1%,3.2%
Nc1c(S(=O)(=O)O)cc(S(=O)(=O)O)c2ccc(N=Nc3ccccc3)c(O)c12,-0.2%,-7.1%
Cc1cccc(CSc2nc3c(c(-c4cccs4)c2C#N)CN(C)CC3)c1,-5.8%,-22.7%
COc1ccc(/C=C2\SC(=NCc3ccccc3)NC2=O)cc1,-8.2%,4.2%
CC1=C(c2ccc(C)cc2)S(=O)(=O)N(Cc2ccc(C(=O)NCc3ccccc3)cc2)C1=O,-5.1%,?
C[C@H]1C(c2cccc(Cl)c2)=NN(c2ccccc2)[C@@H]1CO,0.4%,?
CCN(CC)c1ccc(/C=N/N=C(c2ccccc2)c2ccccc2)c(O)c1,-5.3%,25.1µM*
Cc1sc(NC(=O)/C=C/c2ccc(C(C)C)cc2)c(C#N)c1C,1.3%,25.1µM*
NCCc1nc(-c2nc(C(=O)O)cs2)cs1,0.4%,3.0%
Cc1cccc2cc(C#N)c(SCC(=O)NCC3CCCO3)nc12 (configuration not stated),2.4%,-16.1%
Cc1cc(C)cc(NC(=O)COc2ccc3c(C)c(Cc4ccccc4)c(=O)oc3c2)c1,-6.4%,?
Cc1ccccc1-c1nc(-c2ccc(NC(=O)c3cccs3)cc2)no1,3.1%,?
COc1cc(OC)c(N(C)S(=O)(=O)c2cccc(C(=O)OCC(=O)c3c[nH]c4ccccc34)c2)cc1Cl,-1.1%,10µM*
O=C(CNC(=O)c1ccco1)OCC(=O)c1ccc2c(c1)CCCC2,-9.9%,-0.5%
SMILES,Cruzain inh Det,Cruzain inh noDet
CCCCCCC(=O)Nc1nc(C)c(-c2csc(Nc3cc(Cl)ccc3C)n2)s1,3.2%,10µM*
COc1cccc(NS(=O)(=O)c2ccc3[nH]cc(C(=O)NCCc4ccccc4)c(=O)c3c2)c1,-2.5%,12.6µM*
COc1cc2oc(=O)cc(-c3ccc(-c4ccc(C#N)cc4)cc3)c2c(OC)c1OC,0.7%,35.5µM*
CN1CCN(C2=C(Cl)C(=O)N(c3cccc(Cl)c3)C2=O)CC1,-25.6%,?
COc1ccc(Nc2oc(-c3ccc(COc4cccc(C)c4)o3)nc2C#N)cc1,-5.9%,15.8µM*
O=C(CN1C=NS(=O)(=O)c2ccccc21)Nc1ccccc1F,0.8%,4.1%
COC(=O)c1sc(N2C(=O)c3oc4cc(C)c(C)cc4c(=O)c3C2c2ccccc2F)nc1C (configuration not stated),-0.7%,1.3%
Cc1ccc(Cn2c(CN3CCC(C(=O)NCCc4ccccc4)CC3)cc3ccccc32)cc1,-1.6%,4.4%
CC(/C=C(\NC(=O)c1ccccc1)C(=O)N=Nc1c(O)[nH]c2ccc(C)cc12)=C\c1ccccc1,-2.5%,25.1µM*
CSc1ccc(C(=S)N2CCN(C(c3ccccc3)c3ccccc3)CC2)cc1,-1.8%,3.98µM*
CC(C)(S)[C@H](N)C(=O)O,3.6%,2.5%
CS(=O)(=O)Nc1ccc(Cc2noc(-c3ccc4[nH]cc(CCN)c4c3)n2)cc1,-2.4%,31.6µM*
CC(C)n1cc(/C=N/NC(=O)COc2cccc3cccnc23)c2ccccc21,-5.3%,?
CCC(C)NC(=O)Cn1c(=O)n(-c2ccc(C)c(C)c2)c(=O)c2c3c(sc21)CCCCC3 (configuration not stated),-1.0%,-5.2%
O=C(Nc1nnc(SCc2cccc3ccccc23)s1)C1COc2ccccc2O1 (configuration not stated),-3.4%,25.1µM*
O=c1oc2c(CN3CCOCC3)c(O)ccc2c2ccccc12,-5.2%,-17.2%
Cc1ccc(C)n1-c1nnc(N2CCCC(C(=O)NCc3ccccc3)C2)s1 (configuration not stated),-6.3%,-9.7%
O=c1[nH]c(SCc2ccc(F)cc2)nc2c1cnn2-c1ccc(F)cc1,1.6%,15.8µM*
CCOc1ccc(-c2nonc2NC(=O)c2oc3cc(C)ccc3c2C)cc1,-3.2%,-24.3%
CCOC(=O)C1C(C)=C(Nc2ccc(OC)cc2)C(=O)N1c1ccc(OC)cc1 (configuration not stated),-1.5%,12.6µM*
O=C(O)CCCC/C=C\C[C@@H](O)/C=C/C=C/C=C\[C@@H](O)CCCC(=O)O,12.6µM*,3.98µM*
CCOC(=O)c1cnc2c(ccc3ccccc32)c1Nc1ccc(N(C)C)cc1,-0.7%,-5.4%
Cc1cc(C)nc(/N=C(/NC(=O)Nc2ccc(Cl)c(Cl)c2)Nc2ccccc2)n1,-2.0%,?
CC1Cc2ccccc2N1c1ncnc2c1nnn2Cc1ccccc1 (configuration not stated),-24.4%,?
CCOc1ccc(N2C(=O)CC(Sc3nc(-c4cccs4)cc(C(F)(F)F)c3C#N)C2=O)cc1 (configuration not stated),-19.5%,12.6µM*
SMILES,Cruzain inh Det,Cruzain inh noDet
Cc1ccccc1Nc1nnc(SCc2cc([N+](=O)[O-])cc3c2OCOC3)s1,0.8%,12.6µM*
COc1cccc(NS(=O)(=O)c2ccc3[nH]cc(C(=O)NCCc4ccc(C)cc4)c(=O)c3c2)c1,2.9%,12.6µM*
Cc1ccc(Cc2cnc(NC(=O)/C(C#N)=C/c3ccc(-c4ccccc4[N+](=O)[O-])o3)s2)cc1,-0.7%,10µM*
CCc1ccc(C2=C/C(=C/c3cccnc3)C(=O)O2)cc1,-10.4%,2.9%
CC1CCN(c2[nH]c(=S)c(C#N)c3c2CCCC3)CC1,2.6%,-20.9%
CCN(CC)c1ccc(/C=N/N(c2ccccc2)c2ccccc2)c(O)c1,-4.4%,?

# Compound activity as filed in PubChem BioAssay.
